# The sample as a whole holds a higher share of hits than the screen did.
# Dicer processing: human Dicer pre-microRNA cleavage inhibition. z-score at 25 µM. 47,000 tested, 6% active. Q9UPY3. cat-ELCCA pre-miR-21 Dicer processing, chemiluminescence; stronger effect = higher value. AID 1347074; in the data active = z-score above about 3, passing the limit was not always enough;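 also: plate controls were vehicle for no effect and no enzyme for full effect; higher signal means more uncleaved substrate so more Dicer inhibition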
# Starred values were filed as active, the others as inactive.
SMILES,Dicer processing
OCCN1CCN(c2ncnc3sc4c(c23)CCCC4)CC1,4.5*
Fc1ccc(-c2cn3cc(Cc4ccccc4Cl)sc3n2)cc1,0.06
CCOC(=O)CSc1nc(NC)c2c3c(sc2n1)CCCC3,3.2*
N#C/C(=C\N1CCOCC1)C(=O)Nc1ccc(F)c(Cl)c1,-0.47
CC(C)(C)c1ccc(-c2nc(NC(=O)CSc3ncn[nH]3)ns2)cc1,7.1*
O=c1c2cnn(-c3ccccc3)c2nc(-c2ccco2)n1-c1ccccc1,-0.43
CC(C)N(Cc1ccccc1)S(=O)(=O)c1ccc(CNC(=O)c2ccc(Cl)cc2)s1,-1
CCN(/C=C/c1nnnn1-c1ccc(Cl)cc1)c1ccccc1,3.2*
CSC(=Nc1ccc(C(C)C)cc1)NC#N,0.35
Cc1cc(C)c(NC(=O)CSCc2cnc(C)c(O)c2CO)c(C)c1,-0.32
Cc1cc(/C(N)=N/OC(=O)c2ccc(OC(F)(F)F)cc2)c(-c2ccccc2)o1,-0.21
COC(=O)c1cc(-c2ccc(F)cc2)no1,1.5
CC(C)S(=O)(=O)c1csc(NC(=O)Nc2cc(Cl)ccc2Cl)c1Cl,5.3*
COC(=O)C1=C(C)Nc2nc3ccccc3n2C1c1cccc(C)c1 (configuration not stated),1
O=[N+]([O-])c1ccc(-n2ncc(-c3nnc(-c4cccs4)o3)c2C(F)(F)F)cc1,-1.2
CCOC(=O)c1ccc(Oc2nc(N(C)C)nc(N(C)C)n2)cc1,1.7
Cc1ccnc(NC(c2ccccc2F)c2ccc3cccnc3c2O)c1 (configuration not stated),4.3
Cc1ccc(S(=O)(=O)Nc2ccc(C)cc2NS(=O)(=O)c2ccc(F)cc2)cc1,4.6*
N#CCS(=O)(=O)c1cccc(Cl)c1,-0.17
Cc1onc(-c2c(Cl)cccc2Cl)c1C(=O)N1CC2(C)CC1CC(C)(C)C2 (configuration not stated),-0.19
O=S(=O)(Nc1ccc(OCc2ccccc2)cc1)c1ccc2ccccc2c1,2.8
CC(ONC(=O)c1cc(C(F)(F)F)cc(C(F)(F)F)c1)C(=O)Nc1ccc(Cl)cc1 (configuration not stated),-0.69
Clc1ccccc1OCc1nn2c(-c3ccccc3)nnc2s1,2.6
CN(C)c1ccc(NC(=O)c2cc3sc4ccccc4c3s2)cc1,6.5*
CC1=C(C(=O)OCCc2ccccc2)C(c2ccccn2)C2=C(CCCC2=O)N1 (configuration not stated),1.4
SMILES,Dicer processing
C=CCOc1ccc(C(Nc2ccccn2)c2ccc3ccc(C)nc3c2O)cc1 (configuration not stated),0.31
S=C1NCN(CCc2ccccn2)CN1,-1.3
C=CCSC1=C(C#N)C(c2ccccc2C)C(C(=O)OC)C(=O)N1 (configuration not stated),1
CCN(CC(O)Cn1c2ccccc2c2ccccc21)S(=O)(=O)c1ccc(C)cc1 (configuration not stated),0.77
O=C(O)C1=C(C(=O)Nc2ccccc2)SCCS1,-0.77
COc1ccc(/C(C)=N/OC(=O)c2ccc([N+](=O)[O-])cc2)cc1CN1CCCC1,0.69
NCC(=O)NC(Cc1ccccc1)C(=O)O (configuration not stated),1.4
O=C(O)CSc1nc2ccccc2n1Cc1ccccc1,-1.6
CCCc1ccc(S(=O)(=O)C[N+](=O)[O-])cc1,1.3
Cc1ccc(S(=O)(=O)Nc2ccc(O)c(Br)c2)cc1,1.4
CN(C)CCN(Cc1ccccc1)C(=O)C(C(=O)c1ccccc1)n1ccccc1=O (configuration not stated),-0.66
CCOC(=O)c1sc2nc(C)cc(C)c2c1NC(=O)Nc1cccc(Cl)c1,0.39
O=[N+]([O-])c1cccnc1NCc1ccccn1,-1.2
CC(C)(C)C(=O)O/N=C(\N)Cc1cccc2ccccc12,-1.2
O=C(CSc1nnc2sc3ccccc3n12)N1CCN(c2ccccc2)CC1,3.7*
CCOC(=O)N1CCC(NC(=O)Nc2ccc3c(c2)CCO3)CC1,5*
O=C(Oc1cccc2cccnc12)c1ccccc1,-0.08
Cc1c(NC(=O)Nc2ccccc2)sc2nc(-c3ccc(Cl)cc3)nn12,-2.3
O=C(OCc1ccccc1)C1=NNC2C(=O)N(c3ccccc3)C(=O)C12 (configuration not stated),-0.53
C/C(=N\O)c1sc2ccc(Cl)cc2c1C,-0.52
O=c1cc(-c2ccccc2)[nH]c2ccccc12,4*
O=S(=O)(c1ccc(F)cc1)N1CCC(N2CCCC2)CC1,2.3
COC(=O)C1=NNC2C(=O)N(c3ccc(F)cc3)C(=O)C12 (configuration not stated),1.8
COc1c(Cl)cc(Cl)cc1-c1cn2ccccc2n1,-0.51
Nc1ccc2nc(CCC(=O)O)[nH]c2c1,-4.9
SMILES,Dicer processing
O=c1c2ccccc2cnn1Cc1ccccc1,2.7
COc1ccc(O)c(C2=NN3C(C2)c2ccccc2OC3c2cccc(F)c2)c1 (configuration not stated),5.2*
FC(F)(F)c1cc(-c2ccccc2)n[nH]1,0.31
CN(C)c1ccc(/C=N/NC(=O)N/N=C/c2ccc(N(C)C)cc2Cl)c(Cl)c1,-0.21
CC1=C(C(=O)Nc2ccc(C)cn2)C(c2cccc(Br)c2)C2=C(CC(C)(C)CC2=O)N1 (configuration not stated),1.3
COc1cccc(C(=O)/C=c2\[nH]c(=O)/c(=C\c3ccccc3)s2)c1,0.93
O=C(O)c1cccc2cccc(-c3cccc4cccc(C(=O)O)c34)c12,-1.6
CNc1ncnc(Oc2ccc(OC)cc2)c1[N+](=O)[O-],0.47
O=C(O)CCSC1=CCS(=O)(=O)c2ccc(Cl)cc21,1.9
CC(NC(=S)Nc1ccc(Oc2ccc(Cl)cc2)cc1)c1ccccc1 (configuration not stated),3.9*
CCOc1ccc2nc(SCCc3ccccc3)[nH]c2c1,1.3
CCOc1ccc(S(=O)(=O)N2c3ccc(C)cc3C(C)=CC2(C)C)cc1,3.5*
CCOc1ccc(C2C(C(=O)OCCOC)=C(C)N=C3SCCC(=O)N32)cc1OC (configuration not stated),0.32
CCOC(=O)c1sc(SC)c(S(C)(=O)=O)c1N,-0.95
COc1cc(/C=N/N=C2/SC(CC(=O)O)C(=O)N2C)cc(OC)c1OC (configuration not stated),2.5
CN(C)/C=C1\C(=O)c2ccccc2N(Cc2c(F)cccc2Cl)S1(=O)=O,0.08
Clc1ccc(-c2nc3ccccc3[nH]2)cc1,-1.5
COc1cccc(N2C(=O)C3C4c5ccccc5C(c5ccccc54)C3C2=O)c1 (configuration not stated),3.7*
COc1ccc(-c2csc(Nc3ncccn3)n2)cc1OC,0.07
Cn1c(=O)[nH]c(=O)c2c1nc(NCc1ccco1)n2CC(O)COc1ccccc1 (configuration not stated),-1.6
O=C1C2ON(c3ccccc3)C(c3ccco3)C2C(=O)N1c1ccc(F)cc1 (configuration not stated),1.1
S=C(N/N=C/c1ccc(Cl)c(Cl)c1)NC1CC2CCC1C2 (configuration not stated),-2.2
Cc1nc(N2CCN(c3cccc(Cl)c3)CC2)nc2c1C(=O)CCC2,-1.3
C/C(=C1\N=C(c2ccccc2)OC1=O)N(C)C,0.93
CC(CC(=O)O/N=C(\N)c1ccc(C(F)(F)F)cc1)S(=O)(=O)c1ccc(Cl)cc1 (configuration not stated),-2
FC(F)(F)Oc1ccccc1NCn1nnc2ccccc21,3.6*
Cc1ccc(O)c(-c2cc(C(F)(F)F)[nH]n2)c1,4.1*
CCCOc1ccc(C2C(C(=O)OC)=C(C)NC3=C2C(=O)CC(C)(C)C3)cc1OC (configuration not stated),-0.06
Cc1cc(NC(=O)c2ccc3c(c2)OCO3)no1,20
CCOC(=O)c1c(C)oc2ccc(OC)cc12,2.2

# Compound activity (PubChem BioAssay)
